Measured values taken from PubChem BioAssay (NCI).
The panel holds about 79,000 compounds, 15% with a hit somewhere; the sample as a whole holds those more often. Calls of active or inactive are those of the source. No stated cut-off is given here; in the data, active means growth inhibition above about 70%; inactive means the rest. Where a SMILES comes first, the peptide text is derived from it. The star is where a group is joined. Myristoyl = CCCCCCCCCCCCCC(=O)*

What was measured:
[1] = NCI Yeast Anticancer Drug Screen. Data for the rad50 strain (AID 155);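 further: 0% = growth of vehicle-only cultures of the same strain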; conditions: S. cerevisiae rad50 strain growth inhibition; at 50.0 µM; hits give high values
Outline: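 Yeast carrying a defined DNA repair defect were exposed to test compounds, and growth was compared with vehicle-treated controls to give percent inhibition.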

[2] = NCI Yeast Anticancer Drug Screen. Data for the mec2-1 strain (AID 157); conditions: S. cerevisiae mec2-1 strain, at 50.0 µM, hits give high values
Outline: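 Yeast mec2-1 mutant treated with compound. Readout: growth inhibition vs vehicle controls.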

[3] = NCI Yeast Anticancer Drug Screen. Data for the sgs1 mgt1 strain (AID 161);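 further: 0% = growth of cultures given vehicle only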; conditions: S. cerevisiae sgs1 mgt1 strain, at 50.0 µM, hits give high values
Outline: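 Mutant yeast exposed to compound; growth scored against vehicle-only wells.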

[4] = NCI Yeast Anticancer Drug Screen. Data for the cln2 rad14 strain (AID 165);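 further: 0% = growth equal to vehicle treated cultures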; conditions: S. cerevisiae cln2 rad14 strain, at 50.0 µM, hits give high values
Outline: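 cln2 rad14 yeast strain; compound exposure; growth inhibition read vs vehicle controls.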

[5] = NCI Yeast Anticancer Drug Screen. Data for the bub3 strain (AID 167); conditions: S. cerevisiae bub3 mutant strain, at 50.0 µM, hits give high values
Outline: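 Compounds were applied to a genetically altered yeast strain carrying a cell-cycle control defect. Growth inhibition was scored against vehicle-treated controls.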

[6] = NCI Yeast Anticancer Drug Screen. Data for the mlh1 rad18 strain (AID 175); conditions: S. cerevisiae mlh1 rad18 strain growth inhibition; at 50.0 µM; hits give high values
Outline: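 Yeast w/ defined DNA-repair lesions; compound exposure; growth vs vehicle controls → % inhibition.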

Measured: growth inhibition

Oc1ccccc1-c1nnc2n1N=C(c1ccc(-c3ccccc3)cc1)CS2
inactive: [1] 32.5% | [2] -12.3% | [3] 23.4% | [4] 20.3% | [5] -6.95% | [6] 7.55%

CS1(C)=NC(=O)c2cc([N+](=O)[O-])ccc2N=1
inactive: [1] 12.2% | [2] 19.4% | [3] 10.4% | [4] -25.2% | [5] 11.8% | [6] 12.8%

N#CCCc1c(O)ccc2ccccc12
inactive: [1] 38.6% | [2] 0.6% | [3] 10.1% | [4] -59.9% | [5] 10.5% | [6] 11.6%

C=CCC1(CO)CCCCC1O (stereo not given)
inactive: [1] 1.6% | [2] 1.5% | [3] 16.4% | [4] -73.4% | [5] 10.3% | [6] 3.2%

CC1(C)OC(=O)CC2(C)OC12 (stereo not given)
inactive: [1] -8% | [2] -52.3% | [3] -11.2% | [4] -16.4% | [5] -5.9% | [6] -19.2%

CC(C(O)c1ccc(Cl)cc1)C(O)(C(F)(F)F)C(F)(F)F (stereo not given)
active: [1] 99.2% | [2] 99.3% | [3] 99.2% | [4] 99% | [5] 99% | [6] 99.4%

COc1cc(NC(=O)CC(C)=O)cc(OC)c1
inactive: [1] -4% | [2] -5% | [3] -10% | [4] 3.2% | [5] -18.4% | [6] -2.5%

O=c1c2ccccc2c(=O)c2c1ccc1[nH]c3ccccc3sc12
inactive: [1] -7.15% | [2] -1.75% | [3] 7.6% | [4] -20.1% | [5] 6.2% | [6] -6.6%

COc1ccccc1NS(=O)(=O)c1ccc2ncn(NS(=O)(=O)c3ccc(Cl)cc3)c(=O)c2c1
inactive: [1] 27.5% | [2] 15.7% | [3] 30.1% | [4] 0.05% | [5] 26% | [6] 18.1%

CCC(C)[N-]c1cccc[n+]1[O-].CCC(C)[N-]c1cccc[n+]1[O-].[Cu+2] (stereo not given)
inactive: [1] 8.3% | [2] -3.9% | [3] -9.8% | [4] -2% | [5] -18.3% | [6] -18.4%

CC1(C)OCC(C2OC3OC(C)(C)OC3C2c2ccccc2)O1 (stereo not given)
inactive: [1] -3.55% | [2] -9% | [3] -31.1% | [4] 1.4% | [5] -2.8% | [6] 2.2%

O=C(O)Cc1ccccc1[N+](=O)[O-]
inactive: [1] 8.55% | [2] -12.1% | [3] -10.9% | [4] -16.9% | [5] -21.8% | [6] -3.95%

O=C(O)C1=C(C(=O)Nc2ccc(NC(=O)C3=C(C(=O)O)C4C=CC3C4)cc2)C2C=CC1C2
inactive: [1] -0.75% | [2] -0.35% | [3] -6.3% | [4] -28.4% | [5] 0.25% | [6] 9.95%

CCOC(OCC)C(O)c1ccccc1 (stereo not given)
inactive: [1] -17.2% | [2] -17% | [3] -11.9% | [4] -15% | [5] -12.6% | [6] -11%

CCc1c(O)c2c([nH]c1=O)SC(C)(C)CC2=NCC(C)C
inactive: [1] -23.8% | [2] -33.5% | [3] -16.9% | [4] -2.45% | [5] -43.6% | [6] 9.15%

O=C1c2ccccc2C(C(c2ccccc2)c2ccccc2)c2ccccc21
inactive: [1] -22% | [2] -18.6% | [3] -28.9% | [4] 8.45% | [5] 5.25% | [6] -14%

O=C(Nc1ccc(Cl)cc1)OCCN(CCOC(=O)Nc1ccc(Cl)cc1)C(=O)Nc1ccc(Cl)cc1
inactive: [1] 19.3% | [2] -19.1% | [3] 1.65% | [4] -3.25% | [5] -7.8% | [6] 9.15%

O=C1c2ccccc2SC[C@@H]2CCCN12
inactive: [1] 22.9% | [2] -7.75% | [3] -3.6% | [4] 9.35% | [5] 3.35% | [6] 2.35%

CC(=O)N1c2ccccc2C2=NN(C)C(=N)SC21 (stereo not given)
inactive: [1] -27.6% | [2] -5.7% | [3] -27.3% | [4] -7.65% | [5] -5.2% | [6] 1.65%

CCOC(=O)CCN(CC1CC=CCC1)c1cc(O)c2c(c1O)C(=O)c1ccccc1C2=O (stereo not given)
inactive: [1] -70.6% | [2] -4.75% | [3] -21.5% | [4] -2.55% | [5] 2% | [6] -9.85%

O=c1c2ccccc2sc2nc(CCl)nn12
inactive: [1] 6.2% | [2] 4.25% | [3] 8.2% | [4] 16.8% | [5] 2.05% | [6] 47.2%

O=C1ON=C(c2ccccc2)/C1=C\C=C\c1ccccc1
inactive: [1] 18.2% | [2] 9.9% | [3] 1.45% | [4] 23.1% | [5] 35.6% | [6] 14.5%

O=C(Nc1ccccc1[N+](=O)[O-])C(=O)C(C(=O)c1ccccc1-c1ccccc1)C1OC(=O)c2ccccc21 (stereo not given)
inactive: [1] 10.9% | [2] 0.6% | [3] 6.05% | [4] -51.4% | [5] 2.3% | [6] 9.55%

CCCCCCNC(=O)/C(=C\c1ccc(Cl)cc1Cl)NC(=O)c1ccccc1
inactive: [1] -3.7% | [2] -17.8% | [3] -9.75% | [4] 33.1% | [5] -16.5% | [6] -9.6%

CCCCCCCCCCCC[N+](C)(C)Cc1cc(=O)c(O)co1
inactive: [2] 43.6% | [5] 65% | [6] 27.2%
active: [1] 71.7% | [3] 74.1% | [4] 78.8%

CCCCCCCCCCCCCC(=O)NCC(=O)NC(C)C(=O)NC(CCCNC(=N)N)C(=O)NC(C)C(=O)NC(CO)C(=O)NC(C(=O)NC(CC(C)C)C(=O)NC(CO)C(=O)NCC(=O)NCC(=O)NC(CCC(=O)O)C(=O)NC(CC(C)C)C(=O)NC(CC(=O)O)C(=O)NC(CCCNC(=N)N)C(=O)NC(Cc1c[nH]c2ccccc12)C(=O)NC(Cc1ccc(O)cc1)C(N)=O)C(C)C (stereo not given) (Myristoyl-GARASVLSGGELDRWY-NH2; configuration not given here)
inactive: [1] -4% | [2] -6.9% | [3] -12.7% | [4] 8.8% | [5] -40.4% | [6] -6.5%

O=C1CSc2ccncc2N1
inactive: [1] 13.8% | [2] 2.9% | [3] 13.5% | [4] 11.4% | [5] 15.2% | [6] 24.1%

O=C1N2CCCSC2=NC1(c1ccccc1)c1ccccc1
inactive: [1] -7.15% | [2] 0.7% | [3] 1.75% | [4] 11.2% | [5] 13.2% | [6] -0.05%

Cc1ccc(S(=O)(=O)NNc2nc(N3CCCCC3)nc(N3CCCCC3)n2)cc1
inactive: [1] -1.25% | [2] -2.4% | [3] 8.2% | [4] -17.9% | [5] -4.85% | [6] 19.6%

Cn1c(=O)c2c(nc(N3CCOCC3)n2CCCNCC(O)c2ccc(O)c(O)c2)n(C)c1=O (stereo not given)
inactive: [1] -40.9% | [2] 4.3% | [3] -13.2% | [4] -29.9% | [5] -2.1% | [6] -21.6%

S=C1NC(/C=C/c2ccccc2)Nc2ccccc21 (stereo not given)
inactive: [1] 62.2% | [5] 27.6%
active: [2] 79.1% | [3] 73% | [4] 81.8% | [6] 88.2%

CN(/N=C/c1ccccn1)C1=NCCCN1
inactive: [1] -20.2% | [2] -22% | [3] -23% | [4] 5.35% | [5] -5.4% | [6] -27%

CCN1C(=O)c2cc(=O)[nH]c(O)c2C1C (stereo not given)
inactive: [1] 7.8% | [2] -2.7% | [3] -1.7% | [4] -20.4% | [5] -2.65% | [6] 10.9%

COc1cc2c(cc1OC)C(=O)/C(=C/c1ccc(N(C)C)cc1)CC2
inactive: [1] -39.5% | [2] -58% | [3] -28.9% | [4] -63.7% | [5] -7.2% | [6] -39.8%

O=C(O)c1ccc(NC(=S)NC(=O)c2cccc([N+](=O)[O-])c2)cc1
inactive: [1] 5.55% | [2] 16% | [3] 16% | [4] 16.8% | [5] 23.6% | [6] 23.6%

C/C(C/C(C)=N/C(N)=S)=N\C(N)=S
inactive: [1] -37.5% | [2] -23.1% | [3] -15.8% | [4] -12.4% | [5] 0.15% | [6] -13.5%

COc1ccc(NC(=O)Nc2cc(C(F)(F)F)ccc2Cl)cc1
inactive: [1] 14.6% | [2] 16.6% | [3] 5.9% | [4] -26.1% | [5] 2.5% | [6] -9.65%

CCOC(=O)CCCCCCCCCCCCC1C=CCC1 (stereo not given)
inactive: [1] -19.1% | [2] -41.4% | [3] -3.45% | [4] -28.6% | [5] -49.1% | [6] -21.3%

O=C(O)C(Br)C(O)c1ccccc1 (stereo not given)
inactive: [1] -5.15% | [2] -2.85% | [3] 0.85% | [4] 2.15% | [5] 4.25% | [6] -8.2%

Cc1cccc(C(C)C)c1NC(=O)C(=O)C(C#N)c1ccc(CC#N)cc1 (stereo not given)
inactive: [1] -27.9% | [2] 2.4% | [3] 17.9% | [4] -40% | [5] 1.55% | [6] 14.2%
